Measured values reported in PubChem BioAssay (EPA / NIEHS).
Values joined by “and” are separate entries in the source; they are usually repeats but may differ in a detail not shown here. Equal values may be shown once. Inconclusive results are not listed. The source holds several records for some structures; these can differ, active in one and inactive in another. Active and inactive are the calls of the source. How the source made its calls, unless noted: active means hit-call score of the fitted dose curve at least 0.9, where 1 is the maximum; inactive means score below 0.9.

Tests used:
[1] = ACEA_ER_80hr: ACEA Biosciences xCELLigence Real-Time Cell Analysis on Estrogen Receptor Agonism for Proliferation (AID 2282667; active means hit-call score of the fitted dose curve at least 0.9, where 1 is the maximum); settings: T47D proliferation, impedance (xCELLigence), 80 h
Method in brief: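 Cell-growth kinetics were measured by impedance in T47D cells treated continuously with compound (top 100 uM final, 1:4 steps, 8 points). Activity at 80 h was scored as signal gain over the DMSO baseline.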

[2] = ATG_CRE_CIS: Attagene CIS-FACTORIAL HepG2 Assay for human cAMP Responsive Element (CRE) binding protein 3 (AID 2282926); settings: HepG2 CRE cis-reporter, Attagene multiplexed mRNA; actives raise or lower the signal
Method in brief: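 We dosed HepG2 cells bearing multiple cis-promoter reporter units for 24 h and measured reporter mRNA by RT-PCR with capillary electrophoresis detection. Bidirectional concentration-response fitting used DMSO as negative control.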

[3] = target: CCAAT/enhancer-binding protein beta (Homo sapiens) (UniProt P17676); test: ATG_C_EBP_CIS: Attagene CIS-FACTORIAL HepG2 Assay for human CCAAT/Enhancer Binding Protein (C/EBP) beta (AID 2282927); settings: HepG2 Attagene cis-factorial transcription factor reporter; actives raise or lower the signal
Method in brief: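 Endogenous C/EBPb-driven reporter transcripts measured in transfected human HepG2 cells at 24 h via RT-PCR and capillary electrophoresis of labelled fragments. Activity fitted in both directions relative to DMSO baseline.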

[4] = ATG_CMV_CIS: Attagene CIS-FACTORIAL HepG2 Assay for human CMV (Internal Marker) (AID 2282928); settings: HepG2 CMV promoter reporter, transcription factor profiling; actives raise or lower the signal;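 further: endpoint acts as a background internal control marker rather than a target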
Method in brief: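 Cell system: HepG2, transiently transfected multiple reporter units under cis promoters. Exposure: 24 h. Detection: RT-PCR, FAM labeling, HpaI digestion, capillary electrophoresis. Analysis: bidirectional, DMSO baseline.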

[5] = ATG_DR4_LXR_CIS: Attagene CIS-FACTORIAL HepG2 Assay for human Liver X Receptor (LXR), DR4 submotif (AID 2282929); settings: HepG2 Attagene DR4 cis-reporter, mRNA transcription; actives raise or lower the signal
Method in brief: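 After transient transfection with multiplexed cis-promoter reporter units, HepG2 cells received test chemicals for 24 h. Reporter mRNA induction, detected by fluorescence after RT-PCR and capillary electrophoresis, was scored relative to DMSO.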

[6] = target: Aryl hydrocarbon receptor (Homo sapiens) (UniProt P35869); test: ATG_Ahr_CIS: Attagene CIS-FACTORIAL HepG2 Assay for human Aryl Hydrocarbon Receptor (Ahr) (AID 2282930); settings: HepG2 AhR cis-factorial reporter transcription; actives raise or lower the signal
Method in brief: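 Reporter mRNA levels, quantified by RT-PCR and fluorescent capillary electrophoresis, reflect endogenous AhR transcriptional activity in HepG2 cells carrying transfected cis-promoter reporter constructs. Readout at 24 h post-dose; gain or loss fitted against DMSO baseline.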

[7] = ATG_AP_1_CIS: Attagene CIS-FACTORIAL HepG2 Assay for human Activator Protein 1 (AP-1) (AID 2282931); settings: HepG2 Attagene cis-factorial AP-1 reporter mRNA; actives raise or lower the signal
Method in brief: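 After 24 h incubation with test chemical, RNA from transfected HepG2 cells was reverse-transcribed, amplified, fluorescently labelled and digested before capillary electrophoresis. Reporters were driven by cis-regulatory promoters; activity fitted bidirectionally versus DMSO.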

[8] = ATG_AP_2_CIS: Attagene CIS-FACTORIAL HepG2 Assay for human Activator Protein 2 (AP-2) (AID 2282932); settings: HepG2 AP-2 cis-reporter, Attagene transcription factor profiling; actives raise or lower the signal
Method in brief: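 HepG2, transient MRTU transfection, cis-regulated reporters; 24 h compound exposure; RNA isolated, RT-PCR, 6-FAM labelling, HpaI digest, CE fluorescence. DMSO = negative control/baseline, bidirectional fit.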

[9] = ATG_BRE_CIS: Attagene CIS-FACTORIAL HepG2 Assay for human Bone Morphogenetic Protein (BMP) Response Element (BRE) (AID 2282933); settings: HepG2 BMP response element reporter, Attagene transcription factor profiling; actives raise or lower the signal
Method in brief: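 Read-out: reporter mRNA induction quantified by RT-PCR and capillary electrophoresis after 24 h chemical exposure of transfected HepG2 cells. Endogenous factor activity on the BMP response element; gain or loss fitted against DMSO baseline.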

[10] = target: Retinoic acid receptor alpha (Homo sapiens) (UniProt P10276); test: ATG_DR5_RAR_CIS: Attagene CIS-FACTORIAL HepG2 Assay for human Retinoic Acid Receptor Alpha (RARE), DR5 submotif (AID 2282934); settings: HepG2 Attagene cis-factorial RARE DR5 reporter, mRNA; actives raise or lower the signal;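 on AC50: reporter responds to endogenous RAR alpha beta and gamma in HepG2 not RARA alone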
Method in brief: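 Reporter transcripts from a DR5-regulated unit, measured via RT-PCR plus capillary electrophoresis, reflect endogenous RAR activity in transiently transfected human HepG2 liver cells. Exposure lasted 24 h; gain or loss of signal scored against DMSO.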

[11] = target: Transcription factor E2F1 (Homo sapiens) (UniProt Q01094); test: ATG_E2F_CIS: Attagene CIS-FACTORIAL HepG2 Assay for human E2F Transcription Factor 1 (AID 2282935); settings: HepG2 Attagene cis-reporter, E2F reporter RNA transcripts; actives raise or lower the signal
Method in brief: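 Cis-element reporter mRNA induction in transiently transfected HepG2, 24 h exposure. Activity fitted in both directions relative to DMSO negative control.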

[12] = ATG_E_Box_CIS: Attagene CIS-FACTORIAL HepG2 Assay for human Enhancer Box (E-box) (AID 2282936); settings: HepG2 E-box cis-reporter transcription, actives raise or lower the signal
Method in brief: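 Cells: HepG2 (human liver), transient MRTU transfection. Exposure 24 h. RNA → oligo(dT) RT → PCR → 6-FAM label → HpaI → CE. Activity fitted both directions relative to DMSO.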

[13] = ATG_M_61_CIS: Attagene CIS-FACTORIAL HepG2 Assay for M61 Transcription Factor (Internal Marker) (AID 2282937); settings: HepG2 Attagene CIS-FACTORIAL M61 internal marker reporter; actives raise or lower the signal
Method in brief: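 Using transiently transfected HepG2 liver cells, reporter transcript levels were assessed 24 h post-dosing by RT-PCR and capillary electrophoresis. Changes in either direction were fitted relative to DMSO controls.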

[14] = ATG_EGR_CIS: Attagene CIS-FACTORIAL HepG2 Assay for human Early Growth Response 1 (EGR1) (AID 2282938); settings: HepG2 Attagene CIS-FACTORIAL EGR reporter mRNA; actives raise or lower the signal
Method in brief: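 Fluorescent capillary-electrophoresis signal of reporter cDNA fragments serves as read-out. HepG2 cells bear transiently transfected cis-promoter reporter units and are exposed 24 h; gain- or loss-of-signal is fitted against DMSO.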

[15] = ATG_M_19_CIS: Attagene CIS-FACTORIAL HepG2 Assay for M19 Transcription Factor (Internal Marker) (AID 2282939); settings: HepG2 Attagene CIS-FACTORIAL M19 internal marker reporter; actives raise or lower the signal
Method in brief: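 Readout: fluorescent reporter-transcript fragments by capillary electrophoresis after RT-PCR. Human HepG2 liver cells carried transfected MRTU constructs reporting endogenous transcription-factor activity; exposure 24 h. Gain or loss of signal fitted relative to DMSO.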

[16] = ATG_ERE_CIS: Attagene CIS-FACTORIAL HepG2 Assay for Estrogen Response Element (ERE) (AID 2282940); settings: HepG2 ERE cis-reporter, Attagene RNA transcript; actives raise or lower the signal
Method in brief: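 Readout: reporter mRNA induction by RT-PCR, FAM-labelled primer extension, HpaI digestion and capillary electrophoresis, 24 h after dosing transfected HepG2 cells. Endogenous transcription factors act on cis-element-regulated reporters. Gain or loss fitted against DMSO.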

[17] = ATG_Ets_CIS: Attagene CIS-FACTORIAL HepG2 Assay for human Erythroblast Transformation Specific (ETS) (AID 2282941); settings: HepG2 ETS cis-reporter transcription, actives raise or lower the signal
Method in brief: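 After transient cis-reporter transfection, HepG2 cells receive test chemical for 24 h. Reporter mRNA levels, measured by RT-PCR and capillary electrophoresis fluorescence, are analysed bidirectionally relative to the DMSO baseline.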

[18] = target: Hepatocyte nuclear factor 3-beta (Homo sapiens) (UniProt Q9Y261); test: ATG_FoxA2_CIS: Attagene CIS-FACTORIAL HepG2 Assay for human Forkhead box A2 (FOXA2) (AID 2282942); settings: HepG2 cis-reporter transcription factor activity, 24 h; actives raise or lower the signal
Method in brief: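 Fluorescence signal of reporter cDNA fragments, separated by capillary electrophoresis, reflects endogenous transcription factor activity in transfected HepG2 after 24 h. Both increases and decreases fitted against DMSO.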

[19] = ATG_FoxO_CIS: Attagene CIS-FACTORIAL HepG2 Assay for human Forkhead box O (FoxO) (AID 2282943); settings: HepG2 Attagene cis-reporter, FoxO element, mRNA; actives raise or lower the signal
Method in brief: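 Endogenous transcription factor activity read from multiplexed cis-promoter reporter transcripts in transiently transfected HepG2, 24 h after dosing. Reporter RNA measured via RT-PCR plus capillary electrophoresis of FAM-labeled products; gain or loss relative to DMSO.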

[20] = ATG_GATA_CIS: Attagene CIS-FACTORIAL HepG2 Assay for human GATA Binding Protein (AID 2282944); settings: HepG2 GATA cis-element reporter, Attagene multiplex mRNA; actives raise or lower the signal
Method in brief: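 Read-out: fluorescent reporter mRNA fragments resolved by capillary electrophoresis after RT-PCR. Human liver HepG2 cells carried transiently transfected cis-regulated reporter constructs; chemicals incubated 24 h; gain or loss of signal fitted relative to DMSO.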

Transcription factor E2F1 (Homo sapiens), sequence (Q01094 whole entry, looked up): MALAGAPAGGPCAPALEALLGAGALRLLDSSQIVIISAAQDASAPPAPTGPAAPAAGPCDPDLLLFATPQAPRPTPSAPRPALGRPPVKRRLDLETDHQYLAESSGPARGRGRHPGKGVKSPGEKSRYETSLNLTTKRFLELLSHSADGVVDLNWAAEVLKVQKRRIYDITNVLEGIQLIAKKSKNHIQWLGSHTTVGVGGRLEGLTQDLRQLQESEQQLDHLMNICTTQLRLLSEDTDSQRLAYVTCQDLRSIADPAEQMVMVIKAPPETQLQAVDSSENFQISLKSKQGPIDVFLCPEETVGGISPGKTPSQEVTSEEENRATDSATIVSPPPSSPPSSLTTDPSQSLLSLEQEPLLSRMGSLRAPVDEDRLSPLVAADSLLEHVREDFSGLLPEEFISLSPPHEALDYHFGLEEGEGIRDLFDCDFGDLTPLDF
Retinoic acid receptor alpha (Homo sapiens), sequence (P10276 whole entry, looked up): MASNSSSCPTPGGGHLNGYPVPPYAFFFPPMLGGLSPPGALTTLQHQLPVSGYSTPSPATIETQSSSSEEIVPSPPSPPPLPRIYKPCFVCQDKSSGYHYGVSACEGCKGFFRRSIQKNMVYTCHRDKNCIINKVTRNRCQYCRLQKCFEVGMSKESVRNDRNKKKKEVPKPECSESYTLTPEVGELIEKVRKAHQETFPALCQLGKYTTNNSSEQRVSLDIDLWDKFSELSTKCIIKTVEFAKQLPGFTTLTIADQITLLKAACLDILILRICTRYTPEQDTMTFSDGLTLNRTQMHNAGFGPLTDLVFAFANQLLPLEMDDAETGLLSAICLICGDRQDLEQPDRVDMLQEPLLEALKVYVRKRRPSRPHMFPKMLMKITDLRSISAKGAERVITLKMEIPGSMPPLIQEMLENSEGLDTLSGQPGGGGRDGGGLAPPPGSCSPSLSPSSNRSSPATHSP
Hepatocyte nuclear factor 3-beta (Homo sapiens), sequence (Q9Y261 whole entry, looked up, the tested form may be a part): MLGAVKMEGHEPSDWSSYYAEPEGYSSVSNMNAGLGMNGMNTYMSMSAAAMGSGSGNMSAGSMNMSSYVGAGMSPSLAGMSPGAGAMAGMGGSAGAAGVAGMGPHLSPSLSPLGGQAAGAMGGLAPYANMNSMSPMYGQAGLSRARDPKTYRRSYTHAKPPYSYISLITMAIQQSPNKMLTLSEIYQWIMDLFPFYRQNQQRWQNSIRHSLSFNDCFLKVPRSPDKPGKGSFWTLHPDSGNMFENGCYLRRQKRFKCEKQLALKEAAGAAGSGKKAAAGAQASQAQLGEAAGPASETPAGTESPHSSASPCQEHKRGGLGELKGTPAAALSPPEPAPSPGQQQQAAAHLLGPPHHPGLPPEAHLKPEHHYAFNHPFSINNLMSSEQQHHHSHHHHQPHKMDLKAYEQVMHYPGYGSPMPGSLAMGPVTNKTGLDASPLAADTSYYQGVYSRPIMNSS
Aryl hydrocarbon receptor (Homo sapiens), sequence (P35869 whole entry, looked up): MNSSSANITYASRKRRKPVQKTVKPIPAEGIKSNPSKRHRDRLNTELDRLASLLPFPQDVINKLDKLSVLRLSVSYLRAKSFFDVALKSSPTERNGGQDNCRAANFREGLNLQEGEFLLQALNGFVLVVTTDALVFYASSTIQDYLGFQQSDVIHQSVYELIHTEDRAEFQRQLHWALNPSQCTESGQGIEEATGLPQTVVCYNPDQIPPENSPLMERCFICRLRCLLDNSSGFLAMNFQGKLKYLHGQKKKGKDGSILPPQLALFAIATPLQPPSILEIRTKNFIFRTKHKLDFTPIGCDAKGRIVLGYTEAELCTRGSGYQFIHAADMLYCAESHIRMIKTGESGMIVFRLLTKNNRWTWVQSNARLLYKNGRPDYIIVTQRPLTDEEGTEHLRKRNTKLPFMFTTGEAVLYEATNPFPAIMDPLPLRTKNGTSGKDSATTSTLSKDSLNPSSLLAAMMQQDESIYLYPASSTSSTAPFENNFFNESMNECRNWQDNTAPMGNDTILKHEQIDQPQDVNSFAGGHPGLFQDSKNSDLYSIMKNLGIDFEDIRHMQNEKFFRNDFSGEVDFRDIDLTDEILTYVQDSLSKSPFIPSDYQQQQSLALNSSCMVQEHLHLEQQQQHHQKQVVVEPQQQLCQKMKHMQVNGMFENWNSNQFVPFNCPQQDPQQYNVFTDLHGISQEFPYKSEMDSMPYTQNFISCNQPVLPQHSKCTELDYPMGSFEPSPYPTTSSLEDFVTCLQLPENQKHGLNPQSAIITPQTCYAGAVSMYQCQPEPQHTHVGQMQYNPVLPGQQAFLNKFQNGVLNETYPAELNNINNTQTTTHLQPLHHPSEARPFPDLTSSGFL
CCAAT/enhancer-binding protein beta (Homo sapiens), sequence (P17676 whole entry, looked up, the tested form may be a part): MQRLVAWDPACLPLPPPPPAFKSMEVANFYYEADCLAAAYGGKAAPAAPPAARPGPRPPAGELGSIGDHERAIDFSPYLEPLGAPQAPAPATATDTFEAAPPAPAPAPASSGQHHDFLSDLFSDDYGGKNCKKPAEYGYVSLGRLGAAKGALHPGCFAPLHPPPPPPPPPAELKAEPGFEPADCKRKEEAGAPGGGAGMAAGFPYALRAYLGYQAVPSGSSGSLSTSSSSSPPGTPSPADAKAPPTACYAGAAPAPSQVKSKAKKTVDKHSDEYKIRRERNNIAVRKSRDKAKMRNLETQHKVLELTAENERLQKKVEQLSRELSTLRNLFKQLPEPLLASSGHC

In the case of `O=S(=O)(O)C(F)(F)C(F)(F)C(F)(F)C(F)(F)C(F)(F)C(F)(F)C(F)(F)F`, the outcome [1] is reported as “inactive”, the outcome [2] is reported as “inactive” and the AC50 [3] is reported as 70.3 µM (active) and 50 µM (active). For the same compound, the outcome [4] was “inactive”, the AC50 [5] was 29.7 µM (active) and the outcome [5] was “inactive”. For the same compound, the outcome [6] was “inactive”, the AC50 [7] was 100 µM (active) and the outcome [7] was “inactive”. The outcome [8] was “inactive”, the AC50 [9] was 100 µM (active) and the outcome [9] was “inactive”. For the same compound, the outcome [10] was “inactive”, the outcome [11] was “inactive” and the outcome [12] was “inactive”. The outcome [13] was “inactive”, the outcome [14] was “inactive” and the outcome [15] was “inactive”. For the same compound, the AC50 [16] was 48.4 µM (active) and 69.9 µM (active), the outcome [17] was “inactive” and the outcome [18] was “inactive”. For the same compound, the outcome [19] was “inactive” and the outcome [20] was “inactive”.

With `FC(F)(F)C(F)(F)C(F)(F)C(F)(F)CCI` the outcome [1] was “inactive”, the outcome [2] was “inactive” and the outcome [3] was “inactive”. For the same compound, the outcome [4] was “inactive”, the outcome [5] was “inactive” and the AC50 [6] was 43.5 µM (active). The outcome [6] was “inactive”, the outcome [7] was “inactive” and the outcome [8] was “inactive”. For the same compound, the outcome [9] was “inactive”, the outcome [10] was “inactive” and the outcome [11] was “inactive”. The outcome [12] was “inactive”, the outcome [13] was “inactive” and the outcome [14] was “inactive”. For the same compound, the outcome [15] was “inactive”, the AC50 [16] was 16.3 µM (active) and the outcome [16] was “inactive”. The outcome [17] was “inactive”, the outcome [18] was “inactive” and the outcome [19] was “inactive”. The outcome [20] was “inactive”.

For `C(=C(c1ccccc1)c1ccccc1)c1ccccc1`, the AC50 [1] was 647 nM (active), the outcome [2] was “inactive” and the outcome [3] was “inactive”. The AC50 [4] was 30 µM (active), the AC50 [5] was 59 µM (active) and the outcome [6] was “inactive”. The AC50 [7] was 36.7 µM (active), the outcome [8] was “inactive” and the outcome [9] was “inactive”. For the same compound, the outcome [10] was “inactive”, the outcome [11] was “inactive” and the outcome [12] was “inactive”. For the same compound, the outcome [13] was “inactive”, the outcome [14] was “inactive” and the outcome [15] was “inactive”. The AC50 [16] was 0.0294 µM (active), the outcome [17] was “inactive” and the outcome [18] was “inactive”. The outcome [19] was “inactive” and the outcome [20] was “inactive”.

With `OCCCC(F)(F)C(F)(F)C(F)(F)C(F)(F)C(F)(F)C(F)(F)C(F)(F)F` the outcome [1] was “inactive”, the AC50 [2] was 51.4 µM (active) and the outcome [2] was “inactive”. For the same compound, the outcome [3] was “inactive”, the outcome [4] was “inactive” and the AC50 [5] was 35.6 µM (active). The outcome [5] was “inactive”, the outcome [6] was “inactive” and the outcome [7] was “inactive”. For the same compound, the AC50 [8] was 75.5 µM (active), the outcome [8] was “inactive” and the outcome [9] was “inactive”. The outcome [10] was “inactive”, the outcome [11] was “inactive” and the AC50 [12] was 72.9 µM (active). For the same compound, the outcome [12] was “inactive”, the outcome [13] was “inactive” and the AC50 [14] was 80.6 µM (active). For the same compound, the outcome [14] was “inactive”, the AC50 [15] was 264 µM (active) and the outcome [15] was “inactive”. For the same compound, the AC50 [16] was 19.9 µM (active), the outcome [16] was “inactive” and the outcome [18] was “inactive”. The AC50 [19] was 65.3 µM (active), the outcome [19] was “inactive” and the AC50 [20] was 78.9 µM (active). For the same compound, the outcome [20] was “inactive”.

In the case of `CCc1c(Br)c(Br)c(Br)c(Br)c1Br`, the outcome [1] is reported as “inactive”, the outcome [2] is reported as “inactive” and the outcome [3] is reported as “inactive”. For the same compound, the outcome [4] was “inactive”, the outcome [5] was “inactive” and the outcome [6] was “inactive”. For the same compound, the outcome [7] was “inactive”, the outcome [8] was “inactive” and the outcome [9] was “inactive”. For the same compound, the AC50 [10] was 16.4 µM (active), the outcome [11] was “inactive” and the outcome [12] was “inactive”. The outcome [13] was “inactive”, the outcome [14] was “inactive” and the outcome [15] was “inactive”. The outcome [16] was “inactive”, the outcome [17] was “inactive” and the outcome [18] was “inactive”. For the same compound, the outcome [19] was “inactive” and the outcome [20] was “inactive”.
